The target in experiment [1] is Progesterone receptor (Homo sapiens) (UniProt P06401). The experiment is described as follows: qHTS assay to identify small molecule antagonists of the progesterone receptor (PR) signaling pathway (AID 1346795; active = well fitted inhibition curve with a large enough effect in the signal ratio in the repeat runs, not every such curve was filed as active; the % refers to the signal ratio; note: potency is the fitted concentration of half-maximal effect). Put shortly: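 After 6 hr plating at 37C in 2% stripped-serum medium, PR-UAS-bla HEK293T cells got compounds, then 1 nM R5020. Sixteen hours later, LiveBLAzer substrate was applied for 2 hr at room temperature and fluorescence was recorded.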
Chain of Progesterone receptor (Homo sapiens) (P06401 whole entry, looked up): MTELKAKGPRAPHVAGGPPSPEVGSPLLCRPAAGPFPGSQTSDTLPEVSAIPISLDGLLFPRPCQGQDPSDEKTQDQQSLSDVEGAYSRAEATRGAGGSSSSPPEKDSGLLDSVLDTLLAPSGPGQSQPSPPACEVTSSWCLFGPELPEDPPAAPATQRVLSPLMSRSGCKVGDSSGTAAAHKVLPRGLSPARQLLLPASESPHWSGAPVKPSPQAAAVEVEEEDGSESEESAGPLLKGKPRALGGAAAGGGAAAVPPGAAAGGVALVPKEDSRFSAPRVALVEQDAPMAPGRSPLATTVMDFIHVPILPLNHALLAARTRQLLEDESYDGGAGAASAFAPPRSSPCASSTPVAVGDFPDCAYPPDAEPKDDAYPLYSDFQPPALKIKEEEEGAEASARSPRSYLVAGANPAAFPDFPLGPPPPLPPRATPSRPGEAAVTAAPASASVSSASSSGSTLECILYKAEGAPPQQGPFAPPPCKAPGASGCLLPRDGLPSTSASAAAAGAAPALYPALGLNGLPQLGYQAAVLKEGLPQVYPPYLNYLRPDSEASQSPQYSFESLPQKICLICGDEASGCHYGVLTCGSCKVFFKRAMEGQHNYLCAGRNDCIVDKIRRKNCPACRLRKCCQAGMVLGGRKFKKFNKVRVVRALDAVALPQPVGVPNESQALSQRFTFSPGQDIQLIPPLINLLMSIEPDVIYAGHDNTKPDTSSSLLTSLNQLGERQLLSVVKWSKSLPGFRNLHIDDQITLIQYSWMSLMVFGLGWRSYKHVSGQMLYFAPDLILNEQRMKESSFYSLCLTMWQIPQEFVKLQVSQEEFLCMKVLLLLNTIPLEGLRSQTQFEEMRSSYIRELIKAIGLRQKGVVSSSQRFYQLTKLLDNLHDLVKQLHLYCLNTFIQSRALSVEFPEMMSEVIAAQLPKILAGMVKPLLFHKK

The nature of experiment [2]: qHTS assay to identify small molecule antagonists of the TGF-beta/Smad signaling pathway - cell viability counter screen (AID 1346824). Note: nearly all actives have a fitted effect of over 50% in size. Put shortly: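 Cytotoxicity counter-screen run in the same wells as the beta-lactamase Smad reporter read: CellTiter-Glo luminescence after 30 min at room temperature. HEK 293T SBE-bla cells had 5 hr compound exposure at 37 C with TGF-beta1 (0.25 ng/mL stock).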
(In qHTS, concentration-response curves come from the screen itself.)

Experiment [3] can be described thus: qHTS assay to identify small molecule agonists of the TGF-beta/Smad signaling pathway - cell viability counter screen (AID 1346829). Note: top concentration of the series differs between compounds; nearly all actives have a fitted effect of over 45% in size. An outline of the steps: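 After overnight seating at 37 C and 5% CO2, reporter cells got compounds for 5 hr and FRET substrate for 2 hr; cell viability then came from CellTiter-Glo luminescence.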
Experiment [4] in a line: qHTS assay to identify small molecule agonists of the TGF-beta/Smad signaling pathway (AID 1346859; active = well fitted activation curve with a large enough effect in the signal ratio in the repeat runs, not every such curve was filed as active; the % refers to the signal ratio; note: series mostly up to about 77 µM). Put shortly: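 Dual-wavelength fluorescence (460/530 nm emission) quantified beta-lactamase expression under the Smad binding element in HEK 293T cells following 5 hr compound treatment at 37 C.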
For experiment [5], the target named is Thyrotropin-releasing hormone receptor (Homo sapiens) (UniProt P34981). As to the kind of experiment: qHTS assay to identify small molecule agonists of the thyrotropin-releasing hormone receptor (TRHR) signaling pathway (AID 1346891; calls by dose curve; note: potency is the fitted concentration of half-maximal effect;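 for activation: HEK293 cells expressing TRHR with calcium dye readout; series mostly up to about 58 µM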). Put shortly: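 Kinetic fluorescence (3 min, 1 s intervals) reported intracellular calcium after compound transfer onto TRHR-Hek293 cells pre-loaded with dye for 2 h at 37 °C.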
Chain of Thyrotropin-releasing hormone receptor (Homo sapiens) (P34981 whole entry, looked up): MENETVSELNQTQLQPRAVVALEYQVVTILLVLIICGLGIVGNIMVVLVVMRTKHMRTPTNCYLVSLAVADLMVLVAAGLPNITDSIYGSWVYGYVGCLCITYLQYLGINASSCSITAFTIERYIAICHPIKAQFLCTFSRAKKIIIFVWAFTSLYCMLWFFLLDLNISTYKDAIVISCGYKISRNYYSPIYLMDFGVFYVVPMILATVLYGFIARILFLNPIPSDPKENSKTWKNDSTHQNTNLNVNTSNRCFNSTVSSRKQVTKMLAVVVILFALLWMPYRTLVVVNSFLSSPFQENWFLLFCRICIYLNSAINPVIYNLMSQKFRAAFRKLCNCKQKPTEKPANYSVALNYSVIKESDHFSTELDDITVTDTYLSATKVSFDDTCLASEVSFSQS

The nature of experiment [6]: Caspase-3/7 induction in HepG2 cells by small molecules, qHTS assay (AID 1346978). Note: nearly all actives have a fitted effect of over 15% in size. Put shortly:
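Caspase-3/7 induction was measured by Caspase-Glo 3/7 luminescence (30 min, room temperature) after a 17 hr compound exposure of wild-type HepG2 cells seeded at 2,000 per well and pre-incubated 5 hr.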

Experiment [7] is described as follows: Caspase-3/7 induction in CHO-K1 cells by small molecules, qHTS cell viability counter screen (AID 1346979). Note: nearly all actives have a fitted effect of over 35% in size. Note: potency is the fitted concentration of half-maximal effect. An outline of the steps: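 Seeding: 1,500 CHO-K1 cells/well. Rest: 5hr, 37C. Treatment: compounds in DMSO, 16hr. Read: CellTiter-Fluor, 1hr, fluorescence.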
Experiment [8] in a line: Caspase-3/7 induction in CHO-K1 cells by small molecules, qHTS assay (AID 1346980). Note: nearly all actives have a fitted effect of over 15% in size. Put shortly: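 Luminescent Caspase-Glo 3/7 read (30min, room temperature) quantified apoptosis induction. Cells were wild-type CHO-K1, treated with compound for 17hr at 37 C and 5% CO2.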
Experiment [9] can be described thus: Caspase-3/7 induction in HepG2 cells by small molecules, qHTS cell viability counter screen (AID 1346981). Note: nearly all actives have a fitted effect of over 30% in size. Note: potency is the fitted concentration of half-maximal effect. Put shortly: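 Steps: seed 2,000 HepG2 cells per well; incubate 5 hr at 37 C; pin-add compounds in DMSO; incubate 16 hr; add CellTiter-Fluor; after 1 hr at 37 C and 5% CO2, read fluorescence.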
Experiment [10] concerns the target Cytochrome P450 2D6 (Homo sapiens) (UniProt P10635). The experiment is described as follows: Cytochrome P450 Family 2 Subfamily D Member 6 (CYP2D6) small molecule antagonists: luciferase reporter qHTS assay (AID 1671196). Note: nearly all actives have a fitted effect of over 50% in size. Note: potency is the fitted concentration of half-maximal effect. Put shortly:
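P450-Glo format: CYP2D6 converts a proluciferin substrate to luciferin in an NADPH-driven reaction lasting 1 h at room temperature. Light output, proportional to CYP2D6 activity, reflects interference by test chemicals.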
For orientation: A reporter such as luciferase makes a cellular process visible.

The target of experiment [11] is Cytochrome P450 2C19 (Homo sapiens) (UniProt P33261). The experiment is described as follows: Cytochrome P450 Family 2 Subfamily C Member 19 (CYP2C19) small molecule antagonists: luciferase reporter qHTS assay (AID 1671197). Note: nearly all actives have a fitted effect of over 65% in size. Note: potency is the fitted concentration of half-maximal effect. An outline of the steps:
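Inhibition of CYP2C19 was scored from loss of luminescence in a P450-Glo proluciferin substrate assay, NADPH-started and run 1 h at 37C, with ketoconazole as positive control.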

The nature of experiment [12]: qHTS assay to identify small molecule agonists of the progesterone receptor (PR) signaling pathway - cell viability counter screen (AID 1346799; calls by dose curve; note: nearly all actives have a fitted effect of over 45% in size). An outline of the steps: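 Viability was scored by ATP luminescence (CellTiter-Glo, 30 min, room temperature) in the same wells used for the reporter readout, after 16 hr compound exposure of PR-UAS-bla HEK293T cells.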
Experiment [13] has as its target Thyrotropin-releasing hormone receptor (Homo sapiens) (UniProt P34981). As to the kind of experiment: qHTS assay to identify small molecule antagonists of the thyrotropin-releasing hormone receptor (TRHR) signaling pathway (AID 1346877; active = well fitted inhibition curve with a large enough effect in the repeat runs, not every such curve was filed as active; note: series mostly up to about 51 µM). Put shortly: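 Cells (TRHR-HEK293) are plated and kept 18 h at 37 °C/5% CO2. A calcium-sensitive dye is added for 2 h, compound follows for 5 min at room temperature, and TRH is then given at 1 nM final.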

Experiment [14] has as its target Nuclear receptor subfamily 1 group I member 2 (Homo sapiens) (UniProt O75469). As to the kind of experiment: Human pregnane X receptor (PXR) small molecule agonists, qHTS assay (AID 1346982). Note: nearly all actives have a fitted effect of over 35% in size. Note: potency is the fitted concentration of half-maximal effect. An outline of the steps:
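Agonist mode qHTS: PXR-Luc HepG2 cells plated 5 hr before DMSO-dissolved compounds were pinned in, cultured 24 hr at 37 C, 5% CO2; ONE-Glo luminescence readout.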

Experiment [15] has as its target Cytochrome P450 2C9 (Homo sapiens) (UniProt P11712). As to the kind of experiment: Cytochrome P450 Family 2 Subfamily C Member 9 (CYP2C9) small molecule antagonists: luciferase reporter qHTS assay (AID 1671198). Note: nearly all actives have a fitted effect of over 50% in size. Note: potency is the fitted concentration of half-maximal effect. An outline of the steps:
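Enzyme-substrate mix preincubated with compound 10 min at room temperature; reaction started with NADPH regeneration solution, 1 h 37C. Luminescent luciferin product read after 20 min detection reagent.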

Experiment [16] is described as follows: Human pregnane X receptor (PXR) small molecule agonists, qHTS cell viability counter screen (AID 1346977). Note: nearly all actives have a fitted effect of over 50% in size. An outline of the steps:
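HepG2 cells stably carrying the PXR-Luc reporter are cultured with 5% charcoal-stripped FBS and treated with compounds for 24hr. CellTiter-Fluor is added at 23hr and fluorescence is read after 1hr.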

For experiment [17], the target named is Nuclear receptor subfamily 1 group I member 2 (Rattus norvegicus) (UniProt Q9R1A7). As to the kind of experiment: Rat pregnane X receptor (rPXR) activation by small molecules, qHTS assay (AID 1346983). Note: nearly all actives have a fitted effect of over 20% in size. The following applies: rPXR luciferase reporter cells, One-Glo luminescence, 24 h; stronger effect = higher value. Put shortly: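 Luminescent readout (One-Glo luciferase, 30 min room temperature) followed 24 hr compound treatment at 37 C of rPXR cells plated 2,000 per well and preincubated 5hr; qHTS format with compounds delivered in DMSO.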
Chain of Nuclear receptor subfamily 1 group I member 2 (Rattus norvegicus) (Q9R1A7 whole entry, looked up): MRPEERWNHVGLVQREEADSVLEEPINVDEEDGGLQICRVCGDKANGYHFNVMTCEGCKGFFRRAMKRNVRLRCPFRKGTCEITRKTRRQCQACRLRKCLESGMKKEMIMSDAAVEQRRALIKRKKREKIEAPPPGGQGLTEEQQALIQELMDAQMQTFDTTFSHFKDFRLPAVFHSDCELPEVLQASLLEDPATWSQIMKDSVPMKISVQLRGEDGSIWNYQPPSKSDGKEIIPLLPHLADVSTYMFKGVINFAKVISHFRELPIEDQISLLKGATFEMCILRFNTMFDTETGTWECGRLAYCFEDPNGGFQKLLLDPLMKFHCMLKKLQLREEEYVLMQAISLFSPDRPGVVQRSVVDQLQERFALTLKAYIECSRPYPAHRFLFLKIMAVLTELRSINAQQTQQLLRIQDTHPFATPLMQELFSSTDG

This is an account of results in PubChem BioAssay (Tox21).

Where “and” joins values, the source holds several entries; their conditions need not be identical. Identical values can stand only once. Inconclusive results are not listed. Where a structure was tested more than once in an assay, its records may differ in their call. Calls of active or inactive are those of the source. Unless noted, calls come from the whole dose curve; as a rule, active = well fitted curve in the direction sought with a large enough effect in the repeat runs; inconclusive = weak or mixed curves; inactive = no such curve, though single readings can be large; an effect the other way counts as inactive or inconclusive.
% is set by controls: 0 for no effect and ±100 for the full control effect.

Chain of Nuclear receptor subfamily 1 group I member 2 (Homo sapiens) (O75469 whole entry, looked up): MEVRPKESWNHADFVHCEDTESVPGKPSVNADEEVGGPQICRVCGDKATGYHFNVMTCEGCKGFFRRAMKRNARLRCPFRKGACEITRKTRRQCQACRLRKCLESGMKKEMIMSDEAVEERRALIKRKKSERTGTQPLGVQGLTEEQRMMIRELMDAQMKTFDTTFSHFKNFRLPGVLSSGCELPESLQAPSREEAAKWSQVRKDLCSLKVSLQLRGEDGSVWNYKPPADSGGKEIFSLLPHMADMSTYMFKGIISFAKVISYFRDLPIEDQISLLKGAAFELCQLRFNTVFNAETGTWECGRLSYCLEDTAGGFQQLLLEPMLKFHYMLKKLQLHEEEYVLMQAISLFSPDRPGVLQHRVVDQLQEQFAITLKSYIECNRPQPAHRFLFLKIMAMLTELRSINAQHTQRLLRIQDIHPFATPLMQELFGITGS
Chain of Cytochrome P450 2C9 (Homo sapiens) (P11712 whole entry, looked up): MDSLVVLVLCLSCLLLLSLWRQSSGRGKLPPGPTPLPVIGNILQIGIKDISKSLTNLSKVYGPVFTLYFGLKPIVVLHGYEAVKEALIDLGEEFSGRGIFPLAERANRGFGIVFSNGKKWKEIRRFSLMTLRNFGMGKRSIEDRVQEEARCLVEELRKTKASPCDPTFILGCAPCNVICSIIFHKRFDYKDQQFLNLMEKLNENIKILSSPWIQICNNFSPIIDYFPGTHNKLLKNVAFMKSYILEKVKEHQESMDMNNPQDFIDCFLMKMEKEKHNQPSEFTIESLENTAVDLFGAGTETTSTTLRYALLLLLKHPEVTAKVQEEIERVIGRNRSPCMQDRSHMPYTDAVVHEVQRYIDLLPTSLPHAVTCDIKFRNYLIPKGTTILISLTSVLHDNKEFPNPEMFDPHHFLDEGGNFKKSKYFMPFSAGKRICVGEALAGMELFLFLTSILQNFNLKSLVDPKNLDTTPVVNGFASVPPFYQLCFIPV
Chain of Cytochrome P450 2D6 (Homo sapiens) (P10635 whole entry, looked up): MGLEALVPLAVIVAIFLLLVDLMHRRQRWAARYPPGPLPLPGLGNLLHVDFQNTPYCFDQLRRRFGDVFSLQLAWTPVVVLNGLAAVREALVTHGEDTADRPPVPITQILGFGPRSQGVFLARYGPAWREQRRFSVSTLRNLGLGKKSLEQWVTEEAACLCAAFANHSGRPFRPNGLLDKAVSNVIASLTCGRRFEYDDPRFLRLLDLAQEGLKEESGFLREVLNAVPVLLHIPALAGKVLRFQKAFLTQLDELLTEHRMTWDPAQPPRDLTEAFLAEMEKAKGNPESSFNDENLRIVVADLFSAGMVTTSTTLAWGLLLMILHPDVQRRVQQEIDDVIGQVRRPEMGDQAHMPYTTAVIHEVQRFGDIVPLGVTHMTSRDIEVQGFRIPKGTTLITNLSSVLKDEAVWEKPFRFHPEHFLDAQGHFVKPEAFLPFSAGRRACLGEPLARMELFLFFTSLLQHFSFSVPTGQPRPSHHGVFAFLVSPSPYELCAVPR
Chain of Cytochrome P450 2C19 (Homo sapiens) (P33261 whole entry, looked up): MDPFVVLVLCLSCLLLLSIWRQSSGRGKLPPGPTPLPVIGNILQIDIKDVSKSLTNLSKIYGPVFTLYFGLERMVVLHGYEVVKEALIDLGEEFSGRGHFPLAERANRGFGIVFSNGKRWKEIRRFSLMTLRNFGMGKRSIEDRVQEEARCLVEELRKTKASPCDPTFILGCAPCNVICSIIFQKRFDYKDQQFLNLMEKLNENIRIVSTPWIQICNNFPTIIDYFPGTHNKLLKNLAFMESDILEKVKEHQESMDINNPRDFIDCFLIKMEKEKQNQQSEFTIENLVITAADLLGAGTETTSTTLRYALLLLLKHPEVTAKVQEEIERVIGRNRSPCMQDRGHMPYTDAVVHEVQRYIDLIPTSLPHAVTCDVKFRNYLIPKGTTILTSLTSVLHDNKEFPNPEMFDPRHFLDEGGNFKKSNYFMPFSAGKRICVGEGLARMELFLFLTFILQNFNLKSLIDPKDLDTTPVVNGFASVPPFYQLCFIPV

As for `Oc1c(Cl)cc(Cl)cc1Sc1cc(Cl)cc(Cl)c1O`, the Potency in experiment [1] was 21.7 µM (active) and 49.3 µM (active); in experiment [5], 39.6 µM (active) and inactive; in experiment [7] it was 15.4 µM (active) and 62.1 µM (active) and 17.2 µM (active); in [9] it was 15.4 µM (active); in [11] it was 71.2 µM (active) and 79.6 µM (active) and inactive. Moreover, the Potency result in experiment [2], in [3], in [6], in experiment [8] and in experiment [10] was “inactive” throughout. Further, the call in [4] was inactive.

For `O=C(O)CCc1ccccc1`, the Potency result in experiment [1], in experiment [12], in experiment [3], in experiment [13], in experiment [5] and in [6] was “inactive” in each case. Besides, the Potency entry in experiment [7], in [8], in [14], in [10], in experiment [11] and in [15] was “inactive” in each case. For the same compound, the call in experiment [4] was inactive.

Take `CCCC(=O)c1ccccc1`: the Potency entry in experiment [1], in experiment [12], in experiment [3], in experiment [13], in experiment [5] and in experiment [16] was “inactive” throughout. Besides, the Potency entry in experiment [6], in [7], in experiment [8], in experiment [9], in experiment [14] and in experiment [11] was “inactive” throughout. The Potency result in experiment [15] is “inactive”. In [4], the compound was called inactive. Also, the Potency in experiment [10] is 31.7 µM (active).

On to `CC1COC(=O)O1` (stereo not given), for which the Potency result in experiment [1], in [12], in experiment [3], in [13], in experiment [5] and in [16] was “inactive” each time. Besides, the Potency entry in [6], in [7], in experiment [8], in experiment [9], in experiment [14] and in experiment [10] was “inactive” throughout. Besides, the Potency result in [11] and in [15] was “inactive” each time. In addition, the compound was called inactive in [4].

`CC(C)(C)NC(=O)[C@@H]1CN(Cc2cccnc2)CCN1C[C@@H](O)C[C@@H](Cc1ccccc1)C(=O)N[C@H]1c2ccccc2C[C@H]1O`: the Potency result in experiment [1], in [12], in [2], in experiment [3], in [6] and in experiment [7] was “inactive” throughout. Moreover, the Potency entry in [8] and in [9] was “inactive” throughout. Also, the outcome in experiment [4] was inactive. The max activation in experiment [17] was 4.92% (inactive).

Take `O=C1Nc2ccccc2C1(c1ccc(O)cc1)c1ccc(O)cc1`: the Potency is 54.5 µM (active) in experiment [1]; 61.1 µM (active) and inactive in [14]; 17.8 µM (active) and 9.77 µM (active) in experiment [11]; 6.33 µM (active) and 3.89 µM (active) in experiment [15]. The Potency entry in experiment [2], in experiment [3], in [16], in experiment [6], in experiment [8] and in experiment [9] was “inactive” throughout. In [4], the outcome was inactive.
